Source: the supplement of paper PMC12669032

Tested on: Coprococcus comes
Experiment: growth AUC relative to DMSO control (median of replicates) (fraction); higher = more growth (less inhibition), active = hit call of the paper
Conditions: 20 µM; 24 h;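 active = AUC reduced over 20% with Padj below 0.05 in at least 2 of 3 replicates; inactive = otherwise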
Procedure, shortened: (§1)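 OD600 was recorded every hour for 24 h in anaerobic monocultures of gut bacteria kept at 37 °C in mGAM, seeded at OD600 0.05 and given 20 µM compound in 1% DMSO. The area under each growth curve was scaled to the plate median of solvent-only wells, or to row and column medians for the industrial chemical plate. Before this step, the minimum OD was set to 0. Reported values are medians of three biological replicates run on separate days.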

Growth AUC, inactive:
CC(C)N(C(=O)CS(=O)(=O)[O-])c1ccc(F)cc1.[Na+] 0.982
CN(C)C(=O)Nc1ccc(Oc2ccc(Cl)cc2)cc1 0.938
[S] 0.956
COC(=O)c1csc(C)c1S(=O)(=O)NC(=O)n1nc(OC)n(C)c1=O 1.01
COc1c(Cl)ccc(Cl)c1C(=O)O 1.01

Tested on: Escherichia coli ED1a
Experiment: as above
Conditions: 20 µM; 24 h
Procedure, shortened: as §1

Growth AUC, inactive:
C#CCOC(=O)[C@@H](C)Oc1ccc(Oc2ncc(Cl)cc2F)cc1 1.01
c1ccc2cc3c(ccc4ccccc43)cc2c1 0.999
CN(C)C=O 1.03
COc1nc(N)nc(NC(C)(C)C)n1 1
Cc1ccc(Cl)cc1 1.01
O=C(O)Cc1c(Cl)ccc(Cl)c1Cl 0.947
O=c1oc(-c2ccccc2)nc2ccccc12 0.967
COC(=O)c1cccc(C)c1S(=O)(=O)NC(=O)Nc1nc(OCC(F)(F)F)nc(N(C)C)n1 0.992
COc1cc(OC)nc(NC(=O)NS(=O)(=O)Nc2ccccc2C(=O)N(C)C)n1 0.981
O=S(Cc1ccc(Cl)cc1)c1ccc(Cl)cc1 (stereo not drawn) 0.986
CCOc1ccc2c(c1)C(C)=CC(C)(C)N2 1.03
CC(C)COC(=O)COc1cc(Cl)c(Cl)cc1Cl 1.01
CN(C)C(=O)Nc1cc(C(C)(C)C)on1 0.997
